In PubChem BioAssay AID1159580 (chemical genetic matrix, 2015):
Where “and” joins values, the source holds several entries; their conditions need not be identical. Equal values may be shown once. The campaign covered roughly 5,500 compounds. About 2,000 (36%) were called active. About 18% were inconclusive and are not listed. Rule as the data show it: active = normalized growth mostly below about 0.91 (no sharp cut-off); inconclusive = no clear call, values can overlap the other calls; inactive = mostly above about 0.92. Some of the results follow.

Experiment: chemical genetic growth profiling, strain panel (AID 1159580);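 also: tested at 20 µM; growth read once vehicle control cultures reached saturation at 30 °C; 1 = growth at the plate median or of vehicle wells; lower values mean less growth of the strain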
Conditions: S. cerevisiae deletion strains, growth OD

Measured: normalized growth

CN(C)c1ccc(C(=C2C=CC(=[N+](C)C)C=C2)c2ccc(N(C)C)cc2)cc1
active: locus YAL013W, strain DEP1, stronger effect = lower value 0.362 | locus YAL021C, strain ccr4, stronger effect = lower value 0.479 | locus YAL026C, strain drs2, stronger effect = lower value 0.563 | locus YAL030W, strain snc1, stronger effect = lower value 0.453 | locus YBL061C, strain skt5, stronger effect = lower value 0.535 | locus YBR009C, strain hhf1, stronger effect = lower value 0.486 | locus YBR021W, strain FUR4, stronger effect = lower value 0.603 | locus YBR023C, strain chs3, stronger effect = lower value 0.506 | locus YBR171W, strain sec66, stronger effect = lower value 0.717 | locus YBR229C, strain ROT2, stronger effect = lower value 0.353 | locus YBR231C, strain swc5, stronger effect = lower value 0.551 | locus YBR279W, strain paf1, stronger effect = lower value 0.463 | locus YCL011C, strain gbp2, stronger effect = lower value 0.524 | locus YCL016C, strain dcc1, stronger effect = lower value 0.473 | locus YCL029C, strain bik1, stronger effect = lower value 0.507 | locus YCL069W, strain vba3, stronger effect = lower value 0.57 | locus YCR088W, strain abp1, stronger effect = lower value 0.563 | locus YDL005C, strain med2, stronger effect = lower value 0.67 | locus YDL035C, strain GPR1, stronger effect = lower value 0.317 | locus YDL040C, strain nat1, stronger effect = lower value 0.48 | locus YDL074C, strain BRE1, stronger effect = lower value 0.492 | locus YDL101C, strain DUN1, stronger effect = lower value 0.397 | locus YDL185W, strain tfp1, stronger effect = lower value 0.433 | locus YDL192W, strain arf1, stronger effect = lower value 0.462 | locus YDR001C, strain nth1, stronger effect = lower value 0.562 | locus YDR069C, strain doa4, stronger effect = lower value 0.61 | locus YDR101C, strain arx1, stronger effect = lower value 0.486 | locus YDR137W, strain rgp1, stronger effect = lower value 0.77 | locus YDR159W, strain sac3, stronger effect = lower value 0.75 | locus YDR162C, strain NBP2, stronger effect = lower value 0.316 | locus YDR297W, strain sur2, stronger effect = lower value 0.537 | locus YDR318W, strain mcm21, stronger effect = lower value 0.487 | locus YDR334W, strain swr1, stronger effect = lower value 0.578 | locus YDR335W, strain msn5, stronger effect = lower value 0.577 | locus YDR388W, stronger effect = lower value 0.435 | locus YDR392W, strain spt3, stronger effect = lower value 0.658 | locus YDR502C, strain sam2, stronger effect = lower value 0.534 | locus YEL003W, strain gim4, stronger effect = lower value 0.547 | locus YEL037C, strain rad23, stronger effect = lower value 0.565 | locus YEL061C, strain CIN8 (second series), stronger effect = lower value 0.569 | locus YEL061C, strain CIN8, stronger effect = lower value 0.347 | locus YER015W, strain faa2, stronger effect = lower value 0.574 | locus YER016W, strain bim1, stronger effect = lower value 0.494 | locus YER110C, stronger effect = lower value 0.586 | locus YER111C, strain swi4, stronger effect = lower value 0.744 | locus YER155C, strain BEM2 (second series), stronger effect = lower value 0.826 | locus YER155C, strain BEM2, stronger effect = lower value 0.411 | locus YER167W, strain BCK2, stronger effect = lower value 0.334 | locus YFR010W, strain ubp6, stronger effect = lower value 0.614 | locus YGL078C, strain dbp3, stronger effect = lower value 0.493 | locus YGL086W, strain mad1, stronger effect = lower value 0.406 | locus YGL167C, strain pmr1, stronger effect = lower value 0.59 | locus YGL173C, strain kem1, stronger effect = lower value 0.637 | locus YGL227W, strain vid30, stronger effect = lower value 0.561 | locus YGL240W, strain doc1, stronger effect = lower value 0.618 | locus YGL248W, strain PDE1, stronger effect = lower value 0.345 | locus YGL253W, strain hxk2, stronger effect = lower value 0.465 | locus YGR078C, strain PAC10, stronger effect = lower value 0.321 | locus YGR135W, strain pre9, stronger effect = lower value 0.509 | locus YGR229C, strain SMI1, stronger effect = lower value 0.363 | locus YGR252W, strain gcn5, stronger effect = lower value 1.33 [resistant] | locus YHR013C, strain ard1, stronger effect = lower value 0.747 | locus YHR027C, strain rpn1, stronger effect = lower value 0.525 | locus YHR079C, strain IRE1 (second series), stronger effect = lower value 0.476 | locus YHR079C, strain IRE1, stronger effect = lower value 1.26 [resistant] | locus YHR094C, strain hxt1, stronger effect = lower value 0.455 | locus YHR129C, strain ARP1, stronger effect = lower value 0.366 | locus YHR142W, strain chs7, stronger effect = lower value 0.638 | locus YHR200W, strain rpn10, stronger effect = lower value 0.459 | locus YIL066C, strain RNR3, stronger effect = lower value 0.346 | locus YIL073C, strain SPO22, stronger effect = lower value 0.67 | locus YIL125W, strain kgd1, stronger effect = lower value 0.505 | locus YIR030C, strain dcg1, stronger effect = lower value 0.493 | locus YJL092W, strain hpr5, stronger effect = lower value 0.548 | locus YJL095W, strain BCK1 (second series), stronger effect = lower value 0.525 | locus YJL115W, strain asf1, stronger effect = lower value 0.651 | locus YJL129C, strain trk1, stronger effect = lower value 0.795 | locus YJL134W, strain LCB3, stronger effect = lower value 0.349 | locus YJL154C, strain vps35, stronger effect = lower value 0.551 | locus YJL164C, strain tpk1, stronger effect = lower value 0.548 | locus YJL166W, strain qcr8, stronger effect = lower value 0.478 | locus YJL168C, strain set2, stronger effect = lower value 0.448 | locus YJL187C, strain SWE1 (second series), stronger effect = lower value 0.333 | locus YJL187C, strain SWE1, stronger effect = lower value 0.521 | locus YJR043C, strain POL32, stronger effect = lower value 0.373 | locus YJR066W, strain TOR1, stronger effect = lower value 0.0572 | locus YKL009W, strain mrt4, stronger effect = lower value 0.538 | locus YKL068W, stronger effect = lower value 0.431 | locus YKL085W, strain MDH1 (second series), stronger effect = lower value 0.429 | locus YKL085W, strain MDH1, stronger effect = lower value 0.429 | locus YKL160W, strain elf1, stronger effect = lower value 0.44 | locus YKR001C, strain vps1, stronger effect = lower value 0.514 | locus YKR026C, strain gcn3, stronger effect = lower value 0.573 | locus YKR091W, strain srl3, stronger effect = lower value 0.536 | locus YLL001W, strain dnm1, stronger effect = lower value 0.605 | locus YLL026W, stronger effect = lower value 0.536 | locus YLL041C, strain sdh2, stronger effect = lower value 0.468 | locus YLR027C, strain aat2, stronger effect = lower value 0.449 | locus YLR058C, strain SHM2, stronger effect = lower value 0.364 | locus YLR102C, strain apc9, stronger effect = lower value 0.449 | locus YLR113W, strain HOG1, stronger effect = lower value 1.5 [resistant] | locus YLR221C, strain rsa3, stronger effect = lower value 0.457 | locus YLR258W, strain gsy2, stronger effect = lower value 0.527 | locus YLR262C, strain YPT6 (second series), stronger effect = lower value 0.65 | locus YLR268W, strain sec22, stronger effect = lower value 0.553 | locus YLR320W, strain mms22, stronger effect = lower value 0.558 | locus YLR330W, strain CHS5, stronger effect = lower value 0.355 | locus YLR342W, strain FKS1 (second series), stronger effect = lower value 0.388 | locus YLR342W, strain FKS1, stronger effect = lower value 0.499 | locus YLR370C, strain arc18, stronger effect = lower value 0.564 | locus YLR371W, strain rom2, stronger effect = lower value 0.489 | locus YLR384C, strain iki3, stronger effect = lower value 0.486 | locus YLR418C, strain cdc73, stronger effect = lower value 0.769 | locus YML016C, strain PPZ1, stronger effect = lower value 0.345 | locus YML032C, strain rad52, stronger effect = lower value 0.583 | locus YML120C, strain ndi1, stronger effect = lower value 0.554 | locus YML124C, strain tub3, stronger effect = lower value 0.48 | locus YMR058W, strain fet3, stronger effect = lower value 0.59 | locus YMR078C, strain ctf18, stronger effect = lower value 0.546 | locus YMR125W, strain sto1, stronger effect = lower value 0.617 | locus YMR129W, stronger effect = lower value 0.505 | locus YMR205C, strain PFK2, stronger effect = lower value 0.688 | locus YMR223W, strain ubp8, stronger effect = lower value 0.524 | locus YMR231W, strain pep5, stronger effect = lower value 0.558 | locus YMR307W, strain GAS1, stronger effect = lower value 0.562 | locus YNL067W, strain RPL9B, stronger effect = lower value 0.315 | locus YNL071W, strain lat1, stronger effect = lower value 0.573 | locus YNL183C, strain NPR1, stronger effect = lower value -0.00369 | locus YNL209W, strain ssb2, stronger effect = lower value 0.435 | locus YNL233W, strain BNI4, stronger effect = lower value 0.338 | locus YNL248C, strain rpa49, stronger effect = lower value 0.6 | locus YNL250W, strain rad50, stronger effect = lower value 0.597 | locus YNL271C, strain bni1, stronger effect = lower value 0.458 | locus YNL298W, strain CLA4, stronger effect = lower value 0.511 | locus YNL307C, strain MCK1, stronger effect = lower value 0.521 | locus YNL322C, strain KRE1 (second series), stronger effect = lower value 0.626 | locus YNL322C, strain KRE1, stronger effect = lower value 0.318 | locus YNR049C, strain mso1, stronger effect = lower value 0.547 | locus YNR052C, strain pop2, stronger effect = lower value 0.497 | locus YOL147C, strain pex11, stronger effect = lower value 0.501 | locus YOR001W, strain rrp6, stronger effect = lower value 0.55 | locus YOR061W, strain CKA2, stronger effect = lower value 0.335 | locus YOR069W, strain VPS5, stronger effect = lower value 0.33 | locus YOR070C, strain gyp1, stronger effect = lower value 0.466 | locus YOR080W, strain dia2, stronger effect = lower value 0.569 | locus YOR083W, strain WHI5, stronger effect = lower value 0.547 | locus YOR106W, strain vam3, stronger effect = lower value 0.505 | locus YOR136W, strain idh2, stronger effect = lower value 0.549 | locus YOR144C, strain elg1, stronger effect = lower value 0.483 | locus YOR184W, strain ser1, stronger effect = lower value 0.604 | locus YOR231W, strain MKK1, stronger effect = lower value 1.28 [resistant] | locus YOR265W, strain rbl2, stronger effect = lower value 0.469 | locus YOR270C, strain vph1, stronger effect = lower value 0.762 | locus YOR290C, strain snf2, stronger effect = lower value 0.636 | locus YOR316C, strain cot1, stronger effect = lower value 0.454 | locus YPL051W, strain arl3, stronger effect = lower value 0.488 | locus YPL055C, strain LGE1, stronger effect = lower value 0.408 | locus YPL078C, strain atp4, stronger effect = lower value 0.643 | locus YPL106C, strain sse1, stronger effect = lower value 0.77 | locus YPL240C, strain hsp82, stronger effect = lower value 0.466 | locus YPL241C, strain CIN2, stronger effect = lower value 0.316 | locus YPL256C, strain CLN2, stronger effect = lower value 1.48 [resistant] | locus YPR119W, strain clb2, stronger effect = lower value 0.472 | locus YPR141C, strain kar3, stronger effect = lower value 0.559 | locus YPR163C, strain tif3, stronger effect = lower value 0.517 | locus YPR167C, strain met16, stronger effect = lower value 0.49 | strain wtn01, stronger effect = lower value 0.535
inactive: locus YDR195W, strain ref2 1.06 | locus YLR039C, strain RIC1, stronger effect = lower value 0.713 | locus YLR262C, strain YPT6, stronger effect = lower value 0.753 | locus YLR357W, strain rsc2, stronger effect = lower value 1.04 | locus YOL012C, strain htz1 1.5
0.406 (active) and 1.08 (inactive): locus YJL095W, strain BCK1, stronger effect = lower value
0.364 (active) and 1.08 (inactive): locus YHR030C, strain SLT2, stronger effect = lower value
